The results in this text go back to PubChem BioAssay (EPA / NIEHS).

Activity calls are given as the source filed them. How the source made its calls: active means hit-call score of the fitted dose curve at least 0.9, where 1 is the maximum; inactive means score below 0.9.

Read-out in test [1]: Thrombomodulin, THBD (gene 7056)
Description: BSK_CASM3C_Thrombomodulin: BioMAP Diversity Plus: CASM3C Assay for Thrombomodulin Biomarker Activity (AID 2283051).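 Further: thrombomodulin protein level measured by ELISA 24 h after dosing.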 The note with it: primary human coronary artery smooth muscle cells; actives raise or lower the signal.

Read-out in test [2]: Tissue Factor, F3 (gene 2152)
Briefly: BSK_CASM3C_TissueFactor: BioMAP Diversity Plus: CASM3C Assay for Tissue Factor Biomarker Activity (AID 2283052).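 Further: cell surface tissue factor protein level read by ELISA.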 The note with it: primary human coronary artery smooth muscle cells; actives raise or lower the signal.

Read-out in test [3]: Interferon-gamma inducible Protein 10 (IP10), CXCL10 (gene 3627)
Briefly: BSK_hDFCGF_IP10: BioMAP Diversity Plus: hDFCGF Assay for Interferon-gamma inducible Protein 10 (IP10) Biomarker Activity (AID 2283053). Conditions: primary human foreskin fibroblasts; actives raise or lower the signal. The method in brief:
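Primary human foreskin fibroblasts exposed to chemicals for 24 h. IP-10 measured by ELISA; changes fitted bidirectionally against DMSO baseline.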

Read-out in test [4]: Urokinase-type plasminogen activator receptor (uPAR), PLAUR (gene 5329)
Briefly: BSK_CASM3C_uPAR: BioMAP Diversity Plus: CASM3C Assay for Urokinase-type plasminogen activator receptor (uPAR) Biomarker Activity (AID 2283054).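 Further: cell-surface uPAR protein level quantified by ELISA.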 Conditions: primary human coronary artery smooth muscle cells; actives raise or lower the signal.

Read-out in test [5]: Vascular cell adhesion molecule 1 (VCAM1), VCAM1 (gene 7412)
Briefly: BSK_CASM3C_VCAM1: BioMAP Diversity Plus: CASM3C Assay for Vascular cell adhesion molecule 1 (VCAM1) Biomarker Activity (AID 2283055).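 Further: VCAM-1 protein level quantified by ELISA on the cells.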 The note with it: primary human coronary artery smooth muscle cells; actives raise or lower the signal.

Read-out in test [6]: Collagen III, COL3A1 (gene 1281)
Description: BSK_hDFCGF_CollagenIII: BioMAP Diversity Plus: hDFCGF Assay for Collagen III Biomarker Activity (AID 2283056). Conditions: primary human foreskin fibroblasts; actives raise or lower the signal. The method in brief: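 hDFCGF primary human dermal fibroblasts; 24 h chemical exposure; collagen III by ELISA; bidirectional curve fit vs DMSO baseline (gain or loss of signal).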

Read-out in test [7]: Epidermal growth factor receptor (EGFR), EGFR (gene 1956)
Description: BSK_hDFCGF_EGFR: BioMAP Diversity Plus: hDFCGF Assay for Epidermal growth factor receptor (EGFR) Biomarker Activity (AID 2283057). Conditions: primary human foreskin fibroblasts; actives raise or lower the signal. The method in brief: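 Primary human foreskin fibroblasts (hDFCGF system), sampled 24 h after dosing; EGFR quantified by ELISA. Bidirectional fit relative to DMSO baseline; SRB total-protein staining in parallel cultures for cytotoxicity.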

Read-out in test [8]: Interleukin-8 (IL8), CXCL8 (gene 3576)
Briefly: BSK_hDFCGF_IL8: BioMAP Diversity Plus: hDFCGF Assay for Interleukin-8 (IL8) Biomarker Activity (AID 2283058). Conditions: primary human foreskin fibroblasts; actives raise or lower the signal. The method in brief:
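ELISA read-out of IL-8 from primary human foreskin fibroblast cultures taken 24 h after dosing; values are bidirectional fits relative to DMSO vehicle.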

The nature of test [9]: BSK_hDFCGF_Proliferation: Cell Proliferation Assessment in the BioMAP Diversity Plus: hDFCGF Assay (AID 2283059).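 Further: curves fitted for both rise and fall of signal versus DMSO baseline.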 The note with it: primary human foreskin fibroblasts. The method in brief: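 This proliferation readout used SRB total-protein staining of human foreskin fibroblasts […], normalized to DMSO with bidirectional curve fitting.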
Read-out in test [10]: Macrophage colony-stimulating factor (MCSF), CSF1 (gene 1435)
Description: BSK_hDFCGF_MCSF: BioMAP Diversity Plus: hDFCGF Assay for Macrophage colony-stimulating factor (MCSF) Biomarker Activity (AID 2283060). The note with it: primary human foreskin fibroblasts; actives raise or lower the signal. The method in brief: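 ELISA read-out of M-CSF in human dermal foreskin fibroblast cultures, 24 h after chemical dosing; gain or loss of signal fitted bidirectionally relative to DMSO baseline.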

The nature of test [11]: BSK_hDFCGF_SRB: Viability Assessment in the BioMAP Diversity Plus: hDFCGF Assay (AID 2283061).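 Further: cells exposed to compound for 24 h before the read.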 The note with it: primary human foreskin fibroblasts. The method in brief: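 Primary human foreskin fibroblasts; 24 h post-dose; fixed 10% TCA, stained 0.1% SRB, A560 read; total protein as overt cytotoxicity measure; curves fit bidirectionally vs DMSO control.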
Read-out in test [12]: TIMP metallopeptidase inhibitor 1 (TIMP1), TIMP1 (gene 7076)
Briefly: BSK_hDFCGF_TIMP1: BioMAP Diversity Plus: hDFCGF Assay for TIMP metallopeptidase inhibitor 1 (TIMP1) Biomarker Activity (AID 2283062). Conditions: primary human foreskin fibroblasts; actives raise or lower the signal. The method in brief:
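ELISA readout of TIMP-1 from human dermal foreskin fibroblast cultures 24 h post-dosing. Curves were fitted in both directions against DMSO baseline, with SRB total-protein staining in parallel cultures as a cytotoxicity check.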

Read-out in test [13]: Monokine induced gamma interferon (MIG), CXCL9 (gene 4283)
Description: BSK_hDFCGF_MIG: BioMAP Diversity Plus: hDFCGF Assay for Monokine induced gamma interferon (MIG) Biomarker Activity (AID 2283063). Conditions: primary human foreskin fibroblasts; actives raise or lower the signal. The method in brief: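 Fibroblasts (human foreskin, primary) dosed, 24 h, MIG by ELISA; fit bidirectional vs DMSO.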

Read-out in test [14]: Matrix Metallopeptidase 1 (MMP1), MMP1 (gene 4312)
Briefly: BSK_hDFCGF_MMP1: BioMAP Diversity Plus: hDFCGF Assay for Matrix Metallopeptidase 1 (MMP1) Biomarker Activity (AID 2283064). The note with it: primary human foreskin fibroblasts; actives raise or lower the signal. The method in brief: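 Primary human foreskin fibroblasts in the hDFCGF system were dosed with test chemical, and MMP1 was measured by ELISA 24 h later. Values come from bidirectional curve fitting against the DMSO baseline.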

Read-out in test [15]: Vascular cell adhesion molecule 1 (VCAM1), VCAM1 (gene 7412)
Description: BSK_hDFCGF_VCAM1: BioMAP Diversity Plus: hDFCGF Assay for Vascular cell adhesion molecule 1 (VCAM1) Biomarker Activity (AID 2283065).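 On AC50: VCAM-1 protein level quantified by ELISA after 24 h chemical exposure.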 Conditions: primary human foreskin fibroblasts; actives raise or lower the signal. The method in brief: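 ELISA read-out of VCAM-1 on human skin fibroblasts, 24 h post-dose; gain or loss of signal fitted bidirectionally against DMSO baseline.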

Read-out in test [16]: Plasminogen activator inhibitor-1 (PAI1), SERPINE1 (gene 5054)
Description: BSK_hDFCGF_PAI1: BioMAP Diversity Plus: hDFCGF Assay for Plasminogen activator inhibitor-1 (PAI1) Biomarker Activity (AID 2283066). Conditions: primary human foreskin fibroblasts; actives raise or lower the signal. The method in brief:
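Human foreskin fibroblast primary cells, 24 h chemical exposure; PAI-1 measured by ELISA. Bidirectional fitting relative to DMSO; parallel cultures stained with SRB for total protein to flag overt cytotoxicity.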

Read-out in test [17]: Intercellular Adhesion Molecule 1 (ICAM1), ICAM1 (gene 3383)
Briefly: BSK_KF3CT_ICAM1: BioMAP Diversity Plus: KF3CT Assay for Intercellular Adhesion Molecule 1 (ICAM1) Biomarker Activity (AID 2283067). The note with it: primary human keratinocytes with fibroblasts; actives raise or lower the signal. The method in brief:
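ELISA readout of ICAM-1; KF3CT human skin co-culture (keratinocytes + foreskin fibroblasts), 24 h post-dose; gain/loss fit vs DMSO baseline.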

Read-out in test [18]: Interferon-gamma inducible Protein 10 (IP10), CXCL10 (gene 3627)
Description: BSK_KF3CT_IP10: BioMAP Diversity Plus: KF3CT Assay for Interferon-gamma inducible Protein 10 (IP10) Biomarker Activity (AID 2283068). Conditions: primary human keratinocytes with fibroblasts; actives raise or lower the signal. The method in brief: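 Signal is secreted/surface IP-10 by ELISA in a human primary skin co-culture of keratinocytes and foreskin fibroblasts, taken 24 h post-dosing; DMSO served as negative control.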

Test [19] is described as follows: BSK_KF3CT_SRB: Viability Assessment in the BioMAP Diversity Plus: KF3CT Assay (AID 2283069).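 Further: total protein by sulforhodamine B staining as a cytotoxicity measure; read 24 h after compound addition.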 The note with it: primary human keratinocytes with fibroblasts. The method in brief: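 Human primary keratinocyte plus foreskin fibroblast co-culture exposed to chemicals for 24 h. Total protein measured by 0.1% sulforhodamine B staining after 10% TCA fixation, read at 560 nm; bidirectional fitting versus DMSO baseline.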

Read-out in test [20]: Interleukin-1 alpha (IL1a), IL1A (gene 3552)
Description: BSK_KF3CT_IL1a: BioMAP Diversity Plus: KF3CT Assay for Interleukin-1 alpha (IL1a) Biomarker Activity (AID 2283070). The note with it: primary human keratinocytes with fibroblasts; actives raise or lower the signal. The method in brief: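 Human keratinocyte plus foreskin fibroblast primary co-culture, sampled 24 h after chemical dosing. IL-1a measured by ELISA; responses fitted bidirectionally against DMSO baseline (negative control), so gain or loss of signal both count.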

`CCOC1Oc2ccc(OS(C)(=O)=O)cc2C1(C)C` (stereo not given): the result in test [1], in test [2], in test [3], in [4], in [5] and in [6] was inactive. Besides, the result in test [7], in test [8], in test [9], in test [10], in test [11] and in test [12] was inactive. The result in test [13], in test [14], in [15], in test [16], in test [17] and in [18] was inactive. Moreover, the result in [19] and in [20] was inactive.
For `CCCN(CCC)c1c([N+](=O)[O-])cc(C(F)(F)F)cc1[N+](=O)[O-]`, the outcome in test [1], in [2], in [4], in test [5], in [6] and in [7] was inactive. Further, the result in [8], in test [12], in test [13], in test [17], in test [19] and in test [20] was inactive. The AC50 is 15.2 µM (active) in [3]; 29.6 µM (active) in test [9]; 28.6 µM (active) in test [10]; 30.9 µM (active) in test [11]; 4.1 µM (active) in [14]; 7.77 µM (active) in test [15]. For the same compound, the AC50 in test [16] was 29.4 µM (active); in [18], 28.8 µM (active).
For `CC[C@H](C)[C@H]1O[C@]2(C=C[C@@H]1C)C[C@@H]1C[C@@H](C/C=C(\C)[C@@H](O[C@H]3C[C@H](OC)[C@@H](O[C@H]4C[C@H](OC)[C@@H](O)[C@H](C)O4)[C@H](C)O3)[C@@H](C)/C=C/C=C3\CO[C@@H]4[C@H](O)C(C)=C[C@@H](C(=O)O1)[C@]34O)O2` (tested in a mixture with another compound), the outcome in [1] and in [2] was inactive. Moreover, the half-maximal activity concentration (AC50) in [3] was 10.7 µM (active); in [4], 12.2 µM (active); in [5] it was 15 µM (active); in test [6] it was 6.63 µM (active); in [7], 5.21 µM (active); in [8] it was 9.73 µM (active). Further, the AC50 in [9] is 5.3 µM (active); in [10], 8.11 µM (active); in test [11], 6.68 µM (active); in test [12], 9.96 µM (active); in test [13], 12.9 µM (active); in test [14], 9.79 µM (active). Also, the AC50 was 9.78 µM (active) in [15]; 6.95 µM (active) in test [16]; 14.1 µM (active) in test [17]; 12.5 µM (active) in test [18]; 14.1 µM (active) in [19]; 6.95 µM (active) in test [20].
With `CCC(C)(C)C(=O)OC1=C(c2ccc(Cl)cc2Cl)C(=O)OC12CCCCC2`, the AC50 in test [1] is 10.5 µM (active); in test [3] it was 10.3 µM (active); in [6], 5.74 µM (active); in [7] it was 5.45 µM (active); in test [8], 11 µM (active); in test [9] it was 4.67 µM (active). Also, the half-maximal activity concentration (AC50) in test [10] is 5.55 µM (active); in test [11] it was 11.4 µM (active); in [12], 5.42 µM (active); in test [13] it was 9.84 µM (active); in test [14] it was 7.8 µM (active); in [15], 9.68 µM (active). The AC50 in [16] was 6.68 µM (active); in test [17], 29.5 µM (active); in test [18], 29.9 µM (active); in [19], 31.9 µM (active); in test [20], 31.1 µM (active). The result in test [2], in test [4] and in test [5] was inactive.
For `CNC(=O)CSP(=S)(OC)OC`, the result in [1], in test [2], in test [3], in test [4], in test [5] and in test [6] was inactive. Also, the result in [7], in [8], in test [9], in test [10], in test [11] and in [12] was inactive. The outcome in test [13], in test [14], in test [15], in test [16], in test [17] and in test [18] was inactive. The outcome in [19] and in [20] was inactive.
For `COP(=S)(OC)Oc1ccc([N+](=O)[O-])cc1`, the outcome in test [1], in [2], in test [4], in test [5], in [7] and in test [8] was inactive. Further, the outcome in test [9], in test [11], in [13], in [14], in test [15] and in [17] was inactive. In addition, the outcome in test [19] and in test [20] was inactive. The AC50 in test [3] was 20.3 µM (active); in [6], 16.6 µM (active); in test [10], 11.1 µM (active); in [12], 5.75 µM (active); in test [16] it was 6.41 µM (active); in test [18] it was 9.18 µM (active).
